From PubChem BioAssay (Tox21)
Results filed as inconclusive are left out. Activity calls are given as the source filed them. Calls come from the whole dose curve; as a rule, active = well fitted curve in the direction sought with a large enough effect in the repeat runs; inconclusive = weak or mixed curves; inactive = no such curve, though single readings can be large; an effect the other way counts as inactive or inconclusive.

Tests used:
[1] = target: Cytochrome P450 2C19 (Homo sapiens) (UniProt P33261); test: Cytochrome P450 Family 2 Subfamily C Member 19 (CYP2C19) small molecule antagonists: luciferase reporter qHTS assay (AID 1671197); note: nearly all actives have a fitted effect of over 65% in size
Sequence of Cytochrome P450 2C19 (Homo sapiens) (P33261 whole entry, looked up): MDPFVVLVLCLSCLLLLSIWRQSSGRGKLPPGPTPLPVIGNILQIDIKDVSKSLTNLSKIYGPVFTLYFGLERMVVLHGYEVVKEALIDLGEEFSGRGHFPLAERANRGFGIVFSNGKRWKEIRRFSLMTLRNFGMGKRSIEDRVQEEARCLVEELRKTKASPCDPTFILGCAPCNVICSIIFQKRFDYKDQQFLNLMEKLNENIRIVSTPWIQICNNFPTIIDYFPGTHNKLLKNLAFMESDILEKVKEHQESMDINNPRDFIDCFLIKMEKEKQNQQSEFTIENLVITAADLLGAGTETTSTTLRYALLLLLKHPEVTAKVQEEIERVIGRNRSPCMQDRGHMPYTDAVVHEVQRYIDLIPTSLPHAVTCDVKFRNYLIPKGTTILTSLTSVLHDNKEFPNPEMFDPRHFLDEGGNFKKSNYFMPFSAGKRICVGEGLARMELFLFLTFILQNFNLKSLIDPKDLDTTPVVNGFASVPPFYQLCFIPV
Summary of the method: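 Light output is proportional to CYP2C19 activity: proluciferin substrate is converted to luciferin, then detected by a luciferin detection reagent that also stops the 1 h, 37C NADPH-driven reaction. Ketoconazole serves as positive control.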

[2] = target: Cytochrome P450 2C9 (Homo sapiens) (UniProt P11712); test: Cytochrome P450 Family 2 Subfamily C Member 9 (CYP2C9) small molecule antagonists: luciferase reporter qHTS assay (AID 1671198); note: nearly all actives have a fitted effect of over 50% in size
Sequence of Cytochrome P450 2C9 (Homo sapiens) (P11712 whole entry, looked up): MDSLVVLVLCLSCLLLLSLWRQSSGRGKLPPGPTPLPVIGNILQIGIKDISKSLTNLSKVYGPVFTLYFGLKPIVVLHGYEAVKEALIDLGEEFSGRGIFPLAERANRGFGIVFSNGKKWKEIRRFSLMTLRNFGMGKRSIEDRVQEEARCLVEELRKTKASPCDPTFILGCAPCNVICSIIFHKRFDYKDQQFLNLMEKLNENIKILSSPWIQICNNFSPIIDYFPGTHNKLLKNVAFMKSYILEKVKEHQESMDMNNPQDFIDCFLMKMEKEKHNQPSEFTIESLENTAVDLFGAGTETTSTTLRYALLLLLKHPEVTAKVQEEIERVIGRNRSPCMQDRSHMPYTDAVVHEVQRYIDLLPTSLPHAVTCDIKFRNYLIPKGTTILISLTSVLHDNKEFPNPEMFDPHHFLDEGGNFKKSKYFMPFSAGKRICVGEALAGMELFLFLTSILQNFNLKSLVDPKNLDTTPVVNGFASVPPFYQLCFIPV
Summary of the method: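 P450-Glo proluciferin substrate with CYP2C9 enzyme; 10 min RT preincubation, then NADPH regeneration 1 h at 37C; luciferin detection reagent 20 min RT, luminescence in relative luminescence units.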

[3] = target: Cytochrome P450 1A2 (Homo sapiens) (UniProt P05177); test: Cytochrome P450 Family 1 Subfamily A Member 2 (CYP1A2) small molecule antagonists: luciferase reporter qHTS assay (AID 1671199); note: nearly all actives have a fitted effect of over 50% in size
Sequence of Cytochrome P450 1A2 (Homo sapiens) (P05177 whole entry, looked up): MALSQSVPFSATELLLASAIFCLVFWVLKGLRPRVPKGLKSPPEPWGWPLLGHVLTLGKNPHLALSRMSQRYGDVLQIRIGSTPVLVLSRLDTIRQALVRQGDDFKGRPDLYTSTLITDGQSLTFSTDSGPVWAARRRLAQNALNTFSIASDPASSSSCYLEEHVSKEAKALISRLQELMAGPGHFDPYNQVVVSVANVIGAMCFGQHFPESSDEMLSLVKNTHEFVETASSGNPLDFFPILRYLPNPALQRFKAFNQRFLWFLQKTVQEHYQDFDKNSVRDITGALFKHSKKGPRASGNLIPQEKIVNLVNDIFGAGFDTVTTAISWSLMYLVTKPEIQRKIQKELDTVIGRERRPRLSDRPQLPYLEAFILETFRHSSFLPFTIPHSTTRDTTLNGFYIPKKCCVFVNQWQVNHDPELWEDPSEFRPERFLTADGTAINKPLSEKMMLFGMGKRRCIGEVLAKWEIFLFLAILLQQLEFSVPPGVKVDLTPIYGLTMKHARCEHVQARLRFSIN
Summary of the method: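 Human CYP1A2 activity measured with a P450-Glo proluciferin substrate; compounds in DMSO preincubated 10 min at room temperature with enzyme-substrate mix, then NADPH regeneration system added for 1 h. Luciferin detection reagent, 20 min, luminescence read.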

[4] = target: Voltage-gated inwardly rectifying potassium channel KCNH2 (Homo sapiens) (UniProt Q12809); test: Human Ether-a-go-go-Related Gene (hERG) channel small molecule antagonists: fluorescence cell-based qHTS assay (AID 1671200); note: nearly all actives have a fitted effect of over 50% in size
Sequence of Voltage-gated inwardly rectifying potassium channel KCNH2 (Homo sapiens) (Q12809 whole entry, looked up): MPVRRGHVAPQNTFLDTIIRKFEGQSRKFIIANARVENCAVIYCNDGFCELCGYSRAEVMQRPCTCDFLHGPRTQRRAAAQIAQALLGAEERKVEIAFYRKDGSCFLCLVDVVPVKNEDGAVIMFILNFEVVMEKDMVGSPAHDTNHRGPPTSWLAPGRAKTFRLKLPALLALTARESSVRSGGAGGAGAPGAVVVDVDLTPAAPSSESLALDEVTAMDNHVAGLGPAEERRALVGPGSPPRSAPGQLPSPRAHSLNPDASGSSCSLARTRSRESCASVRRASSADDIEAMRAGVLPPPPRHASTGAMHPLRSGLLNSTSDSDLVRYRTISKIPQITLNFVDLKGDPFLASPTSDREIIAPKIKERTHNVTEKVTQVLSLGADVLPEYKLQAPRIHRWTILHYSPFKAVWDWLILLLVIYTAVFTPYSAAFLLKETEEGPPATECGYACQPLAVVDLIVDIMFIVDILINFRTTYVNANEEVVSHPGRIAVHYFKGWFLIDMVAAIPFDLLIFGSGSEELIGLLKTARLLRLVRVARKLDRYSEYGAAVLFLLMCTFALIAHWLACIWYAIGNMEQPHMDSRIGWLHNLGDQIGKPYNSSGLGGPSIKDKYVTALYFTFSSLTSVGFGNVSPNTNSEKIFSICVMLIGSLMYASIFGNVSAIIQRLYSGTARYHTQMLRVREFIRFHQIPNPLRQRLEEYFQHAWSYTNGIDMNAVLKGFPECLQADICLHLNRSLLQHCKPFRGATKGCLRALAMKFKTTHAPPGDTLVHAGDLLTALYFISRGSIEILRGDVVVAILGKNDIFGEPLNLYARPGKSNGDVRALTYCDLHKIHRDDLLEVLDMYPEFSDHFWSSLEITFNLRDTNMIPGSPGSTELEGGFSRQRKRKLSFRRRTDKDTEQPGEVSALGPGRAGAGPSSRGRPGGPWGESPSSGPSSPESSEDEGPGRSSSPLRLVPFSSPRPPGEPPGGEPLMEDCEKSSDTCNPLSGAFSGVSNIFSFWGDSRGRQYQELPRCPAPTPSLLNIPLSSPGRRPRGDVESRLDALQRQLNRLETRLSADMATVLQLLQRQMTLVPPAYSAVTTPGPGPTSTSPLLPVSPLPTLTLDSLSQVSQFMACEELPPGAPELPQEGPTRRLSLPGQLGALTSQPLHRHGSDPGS
Summary of the method: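 Channel function was assessed by thallium flux. Cells seeded the previous day and kept at 37 C took up FluxOR II dye over 1 h in the dark at room temperature, then sat another 10 min before stimulation.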

[5] = target: Cytochrome P450 3A4 (Homo sapiens) (UniProt P08684); test: Cytochrome P450 Family 3 Subfamily A Member 4 (CYP3A4) small molecule antagonists: luciferase reporter qHTS assay (AID 1671201); note: nearly all actives have a fitted effect of over 50% in size
Sequence of Cytochrome P450 3A4 (Homo sapiens) (P08684 whole entry, looked up): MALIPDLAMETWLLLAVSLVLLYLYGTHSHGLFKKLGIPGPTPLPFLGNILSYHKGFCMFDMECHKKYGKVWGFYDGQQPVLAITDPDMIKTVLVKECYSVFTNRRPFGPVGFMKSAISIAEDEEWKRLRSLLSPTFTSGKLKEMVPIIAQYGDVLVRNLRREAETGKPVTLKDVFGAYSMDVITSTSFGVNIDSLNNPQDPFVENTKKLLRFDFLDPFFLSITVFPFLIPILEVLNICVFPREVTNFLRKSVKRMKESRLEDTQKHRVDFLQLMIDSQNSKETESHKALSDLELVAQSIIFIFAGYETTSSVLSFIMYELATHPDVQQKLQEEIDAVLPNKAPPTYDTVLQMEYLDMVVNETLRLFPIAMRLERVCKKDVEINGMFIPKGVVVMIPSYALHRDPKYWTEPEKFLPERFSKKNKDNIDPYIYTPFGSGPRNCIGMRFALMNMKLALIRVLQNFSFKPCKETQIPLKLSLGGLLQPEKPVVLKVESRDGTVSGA
Summary of the method: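 Compounds in DMSO were pin-transferred onto CYP3A4 enzyme-substrate mix and held 10 min at room temperature. NADPH regenerating solution started the reaction for 1 h; luciferin detection reagent stopped it, and luminescence was read after 20 min.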
Potency is the fitted concentration of half-maximal effect.

Row | SMILES | Potency [1] | Potency [2] | Potency [3] | Potency [4] | Potency [5]
1 | C=C1C(=C/C=C2\CCC[C@]3(C)[C@@H]([C@H](C)/C=C/[C@@H](O)C4CC4)CC[C@@H]23)C[C@@H](O)C[C@@H]1O | 7.76 µM (active) | 15.5 µM (active) | inactive | inactive | inactive
2 | CCOc1ccc(N)c([N+](=O)[O-])c1 | 35.6 µM (active) | 63.3 µM (active) | 1.78 µM (active) | inactive | 
3 | O=C(Nc1ccc(S(=O)(=O)N2CCOCC2)cc1)c1cc(Cl)ccc1NS(=O)(=O)c1ccc(Cl)s1 | 38.9 µM (active) | 0.0436 µM (active) | inactive | inactive | 
4 | O=C(Cl)c1cc(C(=O)Cl)cc(C(=O)Cl)c1 | inactive | 28.3 µM (active) | 39.9 µM (active) |  | 
5 | CC(C)CC(=O)C1C(=O)c2ccccc2C1=O | 39.9 µM (active) | 17.8 µM (active) | 35.6 µM (active) | inactive | inactive
6 | Clc1ccc(Cn2c(CN3CCCC3)nc3ccccc32)cc1 | 0.776 µM (active) | 15.5 µM (active) | 18.2 µM (active) | 1.34 µM (active) | 
7 | CC(C)Cc1ccc(C(C)C(=O)OCc2ccccn2)cc1 (stereo not given) | 7.76 µM (active) | 7.76 µM (active) | 32.3 µM (active) |  | 
8 | Cc1nn(C)c(Oc2ccccc2)c1/C=N/OCc1ccc(C(=O)OC(C)(C)C)cc1 | 2 µM (active) | 2.83 µM (active) |  |  | 
9 | C#CCN(C)CCCOc1ccc(Cl)cc1Cl | 3.89 µM (active) | 17.4 µM (active) | 1.82 µM (active) |  | 
10 | COc1cc(Cl)ccc1Oc1ccc(Cl)cc1Cl | 1.23 µM (active) | 19.5 µM (active) | 12.3 µM (active) | inactive | 
11 | O=[N+]([O-])c1cccc(S(=O)(=O)O)c1 | 32.2 µM (active) | 32.2 µM (active) | 40.5 µM (active) | 22.2 µM (active) | 36.1 µM (active)
12 | COc1ccnc(CS(=O)c2nc3ccc(OC(F)F)cc3[nH]2)c1OC (stereo not given) | 13.8 µM (active) | 34.7 µM (active) | 17.4 µM (active) |  | 
13 | O[C@@H](COc1cccc2ncccc12)CN1CCN(C2c3ccccc3[C@@H]3[C@H](c4ccccc42)C3(F)F)CC1 (stereo not given in full) | 21.9 µM (active) | 11 µM (active) | 15.5 µM (active) | 10.7 µM (active) | 
14 | OCCN1CCN(CCCN2c3ccccc3C=Cc3ccccc32)CC1 | inactive | inactive | inactive |  | 
15 | O=C(CS)Nc1ccccc1 | 8.71 µM (active) | 13.8 µM (active) |  |  | 
16 | CCCCCCOC(=O)NC(=N)c1ccc(NCc2nc3cc(C(=O)N(CCC(=O)OCC)c4ccccn4)ccc3n2C)cc1 | 2.19 µM (active) | 3.09 µM (active) | inactive |  | 
17 | COc1cc2nc(Cl)nc(N)c2cc1OC | inactive | inactive | 2.75 µM (active) | inactive | 
18 | CCCCC/C=C\C/C=C\CCCCCCCC(=O)NC(C)c1ccccc1 (stereo not given) | 4.9 µM (active) | 2.45 µM (active) | inactive |  | 
19 | CN1CCC(=C2c3ccccc3Sc3ccccc32)CC1 | 38.9 µM (active) | inactive | inactive | 12 µM (active) | 
20 | CCCCc1nc2cccnc2n1Cc1ccc(-c2ccccc2-c2nnn[nH]2)cc1 | inactive | 0.356 µM (active) | 44.8 µM (active) | inactive | 
21 | O=C1[C@H]2CCCC[C@H]2C(=O)N1CCCCN1CCN(c2nsc3ccccc23)CC1 | inactive | inactive | inactive | 8.49 µM (active) | 
22 | Cc1c(N)cccc1[N+](=O)[O-] | inactive | inactive | 32.2 µM (active) |  | 
23 | COc1ccc2cccc(CCNC(C)=O)c2c1 | 34.7 µM (active) | 15.5 µM (active) | 4.9 µM (active) |  | 
24 | CC(=O)NO | inactive | inactive | inactive | inactive | inactive
25 | C=CCOC(=O)CCC1CCCCC1 | inactive | inactive | inactive | inactive | inactive
26 | CC(C)(CO)[N+](=O)[O-] | inactive | inactive | inactive | inactive | inactive
27 | O=C(Nc1ccccc1)c1ccccc1O | 22.4 µM (active) | 31.7 µM (active) | 5.03 µM (active) | inactive | inactive
28 | Cc1cccc(C)c1OCC(=O)N[C@@H](Cc1ccccc1)[C@@H](O)C[C@H](Cc1ccccc1)NC(=O)[C@H](C(C)C)N1CCCNC1=O | 21.9 µM (active) | 13.8 µM (active) | inactive |  | 
29 | c1ccc(CNCCNCc2ccccc2)cc1 | 7.76 µM (active) | inactive |  |  | 
30 | COc1cc2c(cc1OC)C(C(C(=O)N(CCc1ccc(OC)c(OC)c1OC)CCc1ccc(OC)c(OC)c1OC)c1ccccc1)=NCC2 (stereo not given) | 12.3 µM (active) | 11 µM (active) | inactive |  | 
